For 20 compounds, Potency and viability change results are on record in PubChem BioAssay (NCATS).

Inconclusive results are not listed. Where a call stands in place of a potency, no number is given. The source made the active and inactive calls. The call rests on the fitted dose curve; in most records, active means well fitted inhibition curve with a large enough effect in the main read-out, with a control signal flat (not every such curve was filed as active); inconclusive means small, poorly fitted or top-dose-only effect, or effect the other way, or a change in a side signal; inactive means no such curve, though single readings can be large or run the other way.

The assay is described as follows: Nrf2 qHTS screen for inhibitors: Validation (AID 493153). The conditions noted are these: A549 ARE-Fluc reporter, 18-24 h; Potency: luciferase luminescence; viability change: measured here: cytotoxicity max response; luciferase luminescence, at 46.1 µM (top of the series). The source says:
NIH Molecular Libraries Probe Production Network [MLPCN] NIH Chemical Genomics Center [NCGC] MLPCN Grant: R03-MH092170-01 Assay Provider: Shyam Biswal, Johns Hopkins University Assay Overview: Nrf2 is a transcription factor that maintains cellular redox homoestasis and protects cells from xenobiotics. Nrf2 binds to the antioxidant response element (ARE) to induce gene expression of a broad spectrum of genes that encode for antioxidants. […] Finding a small molecule that act as an inhibitor of Nrf2 function would represent a novel therapeutic target that could lead to improvement in survival of patients undergoing chemo- and/or radio- therapy. 1. Shibata, T., et al., Genetic Alteration of Keap1 Confers Constitutive Nrf2 Activation and Resistance to Chemotherapy in Gallbladder Cancer. Gastroenterology, 2008. 2. Sjoblom, T., et al., The consensus coding sequences of human breast and colorectal cancers. Science, 2006. 314(5797): p. 268-74.
Assay Protocol Summary: A concentration-response assay was performed with A549 ARE_Fluc cells which are suspended in 5% FBS OPTI-MEM. Five uL were dispensed into 1536-well white TC-treated plate using the Kalypsys dispenser to achieve a density of 5000 cells/well in all columns except column 1. The plate is incubated at 37deg C at 5% CO2 for 2 hours before 23 nL of compounds are added with the Kalypsys pin tool equipped with a 1,536-pin array containing 10-nL slotted pins (FP1S10, 0.457-mm diameter, 50.8 mm long; V&P Scientific). The control compounds Budesonide and Staurosporine are both added at a concentration of 2mM and Budesonide is also added as a 1:10 titration, starting at 200uM, to achieve dose-response. After an 18-24 hour incubation at 37deg C at 5% CO2, 5ul of medium is added to column 1. Afterwards 1ul of 5x of CellTiter-Fluor (Promega) is added to every well. The plate is then incubated at 37deg C at 5% CO2 for 30 minutes before they are read on the ViewLux (Perkin Elmer) for a fluorescent read Ex=405(10)/Em=525(10) for a 3 second exposure, 2x binning, and high gain. Then 3 uL of 3x BugLite is dispensed into all wells and the plate is incubated at ambient room temperature for 15 minutes. Afterwards another ViewLux read is performed using the clear filter to get a luminescent read with the settings of 40 second exposure, 2x binning, and high gain. Cytotoxicity is assessed through the first fluorescent read and then biochemical activity against Nrf2 is measured in the luminescent read.
For `C[N+](C)(C)CCCCCCCCCC[N+](C)(C)C`, the Potency entry was “inactive” and the viability change is -2.44%.

As for `CCN(CC)CCNC(=O)c1ccc(NC(C)=O)cc1`, the viability change came to 16.6% and the Potency entry is “inactive”.

Regarding `CCCCCCCC/C=C\CCCCCCCC(=O)NCc1ccc(O)c(OC)c1`, the viability change was -10.2% and the Potency result is “inactive”.

Turning to `O=C(O)CN(CCOCCOCCN(CC(=O)O)CC(=O)O)CC(=O)O`, the viability change turned out to be 3.82% and the Potency entry is “inactive”.

Consider `CC(C)COCC(CN(Cc1ccccc1)c1ccccc1)N1CCCC1` (stereo not given), for which the Potency result is “inactive” and the viability change was 2.97%.

As for `CN(C)[C@@H]1C(=O)C(C(N)=O)=C(O)[C@@]2(O)C(=O)C3=C(O)c4c(O)ccc(Cl)c4[C@@H](O)[C@H]3C[C@@H]12`, the viability change worked out at 4.27% and the Potency entry is “inactive”.

As for `CC(=O)OC(C)C[N+](C)(C)C` (stereo not given), the Potency entry is “inactive” and the viability change was 2.56%.

`O=C(O)CP(=O)(O)O`: the viability change is 10.3% and the Potency entry was “inactive”.

Consider `O=c1[nH]c(=O)n([C@H]2C[C@H](O)[C@@H](CO)O2)cc1Br`, for which the Potency entry is “inactive” and the viability change was determined as 1.73%.

As for `CN(C)C/C=C(/c1ccc(Br)cc1)c1cccnc1`, the viability change is 11.1% and the Potency entry is “inactive”.

Consider `NCCCNCCSP(=O)(O)O`, for which the Potency result was “inactive” and the viability change is 4.69%.

Turning to `C[C@@H](O)[C@H]1C(=O)N2C(C(=O)O)=C(SCCN=CN)C[C@H]12`, the Potency entry is “inactive” and the viability change is -3.32%.

With `COc1cc2c(cc1OC)-c1cc(=Nc3c(C)cc(C)cc3C)n(C)c(=O)n1CC2`, the Potency result was “inactive” and the viability change was -6.02%.

As for `CCN(CC)CC(=O)Nc1c(C)cccc1C`, the Potency entry was “inactive” and the viability change was -7.11%.

Turning to `CCCN1C[C@H](CSC)C[C@@H]2c3cccc4[nH]cc(c34)C[C@H]21`, the Potency result is “inactive” and the viability change is 2.56%.

Consider `CNCCCN1c2ccccc2CCc2ccccc21`, for which the viability change was -3.92% and the Potency result is “inactive”.

As for `OCCN1CCN(CCCN2c3ccccc3C=Cc3ccccc32)CC1`, the Potency result was “inactive” and the viability change worked out at 4.92%.

`CCCOc1ccccc1-c1nc2n[nH]nc2c(=O)[nH]1`: the Potency result is “inactive” and the viability change was -11.3%.

Regarding `CCC(=O)c1ccc2c(c1)N(CCCN(C)C)c1ccccc1S2`, the Potency result is “inactive” and the viability change is -14.9%.

Regarding `Cc1ccc(/C(=C\CN2CCCC2)c2ccccn2)cc1`, the viability change stood at 2.7% and the Potency entry is “inactive”.
